From PubChem
NIH3T3 tox: Cytotoxic Profiling in NIH 3T3 Cell Line of Diverse Libraries Using Quantitative High-Throughput Screening | NIH 3T3 viability, CellTiter-Glo ATP luminescence, 48-72 h | Potency, µM (doses to about 96.7 µM), for the others: at the highest dose activity change, negative = cytotoxicity, usual class: inhibitors | 4.3% of 94,000 active; note: nearly all actives have a fitted effect of over 55% in size
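Cells were seeded at 400 per well, treated with pin-transferred compound, and kept 48 or 72 hr at 37 °C before CellTiter-Glo addition and luminescence imaging of cellular ATP.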
Luciferase inh: Firefly luciferase inhibition profiling of diverse chemical library using quantitative high-throughput screening; purified P. pyralis luciferase, luminescence, biochemical; Potency, µM (titrated, usually from 115 µM), actives largely listed as inhibitors; 2.5% of 76,000 active; Luciferin 4-monooxygenase (Photinus pyralis), P08659; AID 1347043, 2019; note: nearly all actives have a fitted effect of over 65% in size
Target sequence (P08659 whole entry, looked up): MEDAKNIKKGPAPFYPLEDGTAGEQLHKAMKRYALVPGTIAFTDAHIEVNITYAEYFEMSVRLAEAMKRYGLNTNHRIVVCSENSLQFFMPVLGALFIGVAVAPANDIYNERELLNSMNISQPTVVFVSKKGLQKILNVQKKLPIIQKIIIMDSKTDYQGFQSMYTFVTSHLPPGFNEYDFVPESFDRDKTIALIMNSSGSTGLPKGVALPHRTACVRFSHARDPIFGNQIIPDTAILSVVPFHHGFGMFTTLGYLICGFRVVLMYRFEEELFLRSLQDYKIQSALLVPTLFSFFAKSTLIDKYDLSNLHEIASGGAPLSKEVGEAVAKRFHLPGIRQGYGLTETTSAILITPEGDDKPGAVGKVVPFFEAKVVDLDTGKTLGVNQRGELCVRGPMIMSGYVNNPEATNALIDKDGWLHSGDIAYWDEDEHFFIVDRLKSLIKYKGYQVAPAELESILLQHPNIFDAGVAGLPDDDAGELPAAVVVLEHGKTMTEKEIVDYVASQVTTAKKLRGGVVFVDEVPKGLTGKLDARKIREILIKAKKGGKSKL
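Luminescence read by CCD imaging after purified firefly luciferase (10nM final) was added to substrate buffer holding 10uM D-luciferin and 10uM ATP, pH 7.5, pre-dosed with compound.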
HEK293 tox: Cytotoxic Profiling in HEK 293 Cell Line of Diverse Libraries Using Quantitative High-Throughput Screening; AID 1345083, 2018; Potency, µM (doses to about 115 µM), inactives show at the top dose activity change, negative = cytotoxicity, usual class: inhibitors; HEK 293 viability, ATP luminescence (CellTiter-Glo), 48-72 h; 6.6% of 94,000 active; note: nearly all actives have a fitted effect of over 60% in size
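HEK 293 cells seeded at 250 cells/well were exposed to compound for 48 or 72 hr at 37 degree Celsius. Viability taken as ATP content by CellTiter-Glo luminescence.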
GPT2 inh: Primary qHTS assay for inhibitors of Glutamate pyruvate transaminase 2 (GPT2); Alanine aminotransferase 2 (Homo sapiens), Q8TD30; Recombinant GPT2, coupled pyruvate oxidase/HRP Amplex Red fluorescence; Potency, µM (top dose mostly 57.7 µM), inactives show at the highest dose activity change, negative = inhibition, most hits filed as inhibitors; 0.25% of 100,000 active; note: nearly all actives have a fitted effect of over 60% in size
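Fluorescence read-out: pyruvate from GPT2 turnover coupled to pyruvate oxidase, HRP and Amplex Red (0.2mM ThPP, 0.2U/mL PO and HRP, 50uM Amplex final). Substrates 250uM a-KG, 2mM L-alanine; enzyme 10ng/uL; 30 min RT.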
NPR1 antag: Natriuretic polypeptide receptor (hNpr1) antagonism - Primary qHTS. AID 1347048, 2019. Potency, µM (titrated, usually from 46.3 µM), inactives show at the top dose activity change, negative = inhibition, hits mostly inhibitors. Atrial natriuretic peptide receptor 1 (Homo sapiens), P16066. 1.6% of 76,000 active. HEK293 hNpr1 GloSensor cGMP, ANP-stimulated luminescence; calls by dose curve; note: nearly all actives have a fitted effect of over 60% in size
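HEK293 cells stably expressing human Npr1 and cGMP GloSensor pGS-40F, loaded 2 h with 2% GloSensor reagent, given compound 30 min at room temperature. Luminescence read before and 20 min after 0.1 nM hNppA.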
* marks the source's active call; other numbers are inactive results; i = inactive; u = inconclusive; x = no result shown; ! = a repeat was not active; [ ] = dose if it differs, or a comment. In the library only some 10% were active in any assay of this set; here they are far more common. Unless noted, calls come from the whole dose curve; as a rule, active = well fitted curve in the direction sought with a large enough effect; inconclusive = small, poorly fitted or top-dose-only effect, or another doubt; inactive = no such curve, though single readings can be large; an effect the other way counts as inactive or inconclusive. % is set by controls: 0 for no effect and ±100 for the full control effect; potency is the fitted concentration of half-maximal effect.

SMILES	NIH3T3 tox	Luciferase inh	HEK293 tox	GPT2 inh	NPR1 antag
COc1ccc(NC(=O)c2ccc3c(c2)OCCN(CCC(C)C)C3)cn1	u	i	u	1%[88.5 µM]	u
Cc1cccc(N2CCN(C(=O)c3ccc4c(c3)N(C(=O)c3ccccc3)CC4)CC2)c1C	32µM*	i	28µM*	1%	-23%
COCCCn1c(=O)c(C(=O)NCC2CC2)nc2cccnc21	-10%[138 µM]	x	-2%[172 µM]	i	x
Cc1ccc(S(=O)(=O)N2CCC(OC3CCN(Cc4ccccc4)CC3)CC2)c(C)c1	32µM*	i	u	i	-16%
CNc1nccc(N2CCC(CC(=O)N3CCN(c4cccc(OC)c4)CC3)CC2)n1	u	i	25µM*	-4%	u
O=C([C@@H]1C[C@H](F)CN1C(=O)Nc1cccc(Cl)c1)N1CCCCC1	3%	i	5%	i	2%
Cc1ccccc1C(=O)N1CCCC(N2C(=O)c3c(c(C)nn3-c3ccccc3)C2C(C)C)C1 (stereo not given)	40µM*	x	22µM*	x	x
C=CCn1cc2c3c(cccc31)[C@H](CC(C)C)N[C@H](C(=O)NCCC)C2	71µM*	i	50µM*	1%[88.5 µM]	1%[70.6 µM]
CCCn1nccc1C(=O)N1CCCC(CCc2cccc(C(F)(F)F)c2)C1 (stereo not given)	u	i	25µM*	2%	u
Cc1c(-c2ccccc2F)[nH]c2ccc(CNC(=O)CN3CC(=O)NC3=O)cc12	u	16µM*	u	i	-5%
CCCn1c(C)cnc1CC1CCN(C(=O)NCc2ccc(C)cc2)CC1	-19%	x	-12%	i	x
C[C@@H]1CN(C(=O)c2cnc3c(O)cccn3c2=O)CC[C@@]1(O)C1CCC1	u	i	u	u	-1%
CCCCNC(=O)c1cccc2c1CCN2C(=O)C1CC1	u	i	3%	i	-2%
COc1cccc(-c2ccnc(-c3nnc(C)n3Cc3ccccc3)c2)c1	79µM*	i	u	-18%[88.5 µM]	-2%[70.6 µM]
CC(C)C(=O)N1CCC(CCOc2ccccc2F)C1 (stereo not given)	u	i	u	i	-20%
O=C(Nc1cccc2ccccc12)O[C@@H]1CO[C@H]2[C@@H]1OC[C@@H]2NC(=O)C1CCC1	-6%[174 µM]	i	-8%[172 µM]	i	-2%[70.6 µM]
CN(C)S(=O)(=O)N1CC(c2nc(Cc3cccnc3)no2)C1	-21%	x	-7%	-28%	x
CC(C)(C)C1CCc2[nH]nc(C(=O)N3CCc4nn(CC#N)c(=O)n4CC3)c2C1 (stereo not given)	u	i	u	i	-7%
O=C1COc2ccc(-c3ccc4c(c3)OCO4)nc2CN1Cc1ccc(C(F)(F)F)cc1	u	i	-39%	-2%	-19%
CN1CC2(CCN(c3nc(-c4ccccc4)no3)CC2)CC(c2ccccc2)C1=O (stereo not given)	u	u	u	0%	-29%
COc1ccc(Nc2ccnc(N3CCC(C(=O)NCC4CC4)CC3)n2)cc1	40µM*	x	u	-43%	x
Cn1nc(C(=O)N2CCC3(CC2)CC(CO)N(C(=O)c2ccccc2)C3)c2ccccc21 (stereo not given)	u	i	-14%	i	-5%
O=C1CC(c2ccccc2)N(Cc2cn[nH]c2-c2cccs2)CCCCCN1 (stereo not given)	u	i	79µM*	i	-1%
COc1ccc(-c2nc(C)nc3c2CN(C(=O)Cc2ccccn2)CC3)cc1	-2%	x	1%	-14%	x
O=C(Nc1cccc2ccccc12)O[C@@H]1CO[C@H]2[C@@H]1OC[C@@H]2NC(=S)Nc1ccc(Cl)cc1	u	i	40µM*	i	-5%
SMILES	NIH3T3 tox	Luciferase inh	HEK293 tox	GPT2 inh	NPR1 antag
O=C1COc2ccc(-c3ccc(F)c(Cl)c3)nc2CN1Cc1nc2ccccc2s1	u	i	50µM*	0%	-10%
Cn1ncc2c(C(=O)NCC3CC3)cc(-c3cccc(F)c3)nc21	u	x	-22%[172 µM]	x	x
COc1ccc(-c2cccc(C(=O)N3CCC(NC(=O)C4CCCC4)CC3)c2)nn1	-19%	x	-14%	x	x
Cc1ccc(-c2cc(C(=O)NCc3ccc(F)cc3)c3cnn(C)c3n2)cc1	u	x	u	i	x
CCC1Oc2ccc(NC(=O)Cc3ccc(F)cc3)cc2CN(Cc2ccccc2F)C1=O (stereo not given)	u	i	45µM*	i	-15%
CC(=O)N1CCN(c2ncccc2-c2cc(-c3ccccc3)nc3c(C)noc23)CC1	u	i	-24%[172 µM]	4%[88.5 µM]	2%[70.6 µM]
Cc1ccc(C(=O)N(C)Cc2ccc(-c3ccccc3)cc2)cc1	u	i	89µM*	i	-12%[70.6 µM]
COc1cccc(CN2CCC3(CC2)NCCc2c3[nH]c3ccccc23)c1	35µM*	i	32µM*	-6%	-15%
C[C@@H]([C@@H](O)c1ccc(O)cc1)N1CCC(O)(c2ccccc2)CC1	x	x	x	2%	x
CCN1c2cc(C(=O)Nc3cccc(Cl)c3)ccc2C(=O)N2CCCCC21 (stereo not given)	u	i	32µM*	i	3%
COc1ccccc1C(=O)N1CCCN(C)c2ccccc21	u	i	79µM*	-4%	-11%
CC(=O)N[C@H]1CO[C@H]2[C@@H]1OC[C@@H]2Nc1nccc(-c2cccc(F)c2)n1	-28%[174 µM]	i	u	4%[88.5 µM]	u
Cc1ccccc1C(=O)N1CCCN(c2cc(-c3ccc(F)cc3)[nH]n2)CC1	-22%	i	u	-26%	-3%
COc1ccccc1CN1CCNc2cc(-c3ccccc3)ncc2C1	u	u	u	-6%[88.5 µM]	-3%[70.6 µM]
CCc1nc2c(c(-c3ccc(OC)cc3)n1)CN([S+](=O)([O-])c1cccs1)CC2	11µM*	x	1%	-3%	x
O=C(NC1CCCCC1)c1nc2sccn2c1-c1ccc(C(F)(F)F)cc1	40µM*	x	u	-9%	x
